Usually AC50 stands for the midpoint of the concentration-response curve, whichever way the signal moves.

The structures appear in SMILES notation. Records with an inconclusive call do not appear. The source made the active and inactive calls. The calls were made as follows: active = hit-call score of the fitted dose curve at least 0.9, where 1 is the maximum; inconclusive = response in the unintended direction; inactive = score below 0.9.

human Muscarinic, M4 Receptor, CHRM4 (gene 1132), sequence (P08173 whole entry, looked up): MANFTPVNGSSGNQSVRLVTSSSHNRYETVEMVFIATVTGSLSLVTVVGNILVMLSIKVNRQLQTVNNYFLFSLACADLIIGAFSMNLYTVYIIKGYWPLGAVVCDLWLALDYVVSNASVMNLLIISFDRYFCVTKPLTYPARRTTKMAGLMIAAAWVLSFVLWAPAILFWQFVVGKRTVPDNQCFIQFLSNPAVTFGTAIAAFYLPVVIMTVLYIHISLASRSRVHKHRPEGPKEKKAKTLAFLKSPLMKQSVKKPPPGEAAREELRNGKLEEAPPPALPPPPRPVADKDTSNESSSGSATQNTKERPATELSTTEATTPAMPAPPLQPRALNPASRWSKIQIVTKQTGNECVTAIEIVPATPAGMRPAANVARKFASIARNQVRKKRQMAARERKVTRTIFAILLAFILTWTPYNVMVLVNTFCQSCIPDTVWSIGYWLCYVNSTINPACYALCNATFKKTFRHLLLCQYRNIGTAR

In this assay the target is human Muscarinic, M4 Receptor, CHRM4 (gene 1132) (UniProt P08173). Kind of assay: NVS_GPCR_hM4: NovaScreen (NVS) G Protein-Coupled Receptor Assay for human Muscarinic, M4 Receptor (AID 2283274). As for the experimental part:
NVS_GPCR_hM4 is a biochemical, single-readout assay that uses extracted gene-proteins from CHO in a cell-free assay. Measurements were taken 1 hour after chemical dosing in a 96-well plate.NVS_GPCR_hM4 is one of one assay component(s) measured or calculated from the NVS_GPCR_hM4 assay. It is designed to make measurements of radioligand binding, a form of binding reporter, as detected with scintillation counting signals by Filter-based radiodetection technology.Data from the assay component NVS_GPCR_hM4 was analyzed into 1 assay endpoint. This assay endpoint, NVS_GPCR_hM4, was analyzed in the positive analysis fitting direction relative to DMSO as the negative control and baseline of activity. Using a type of binding reporter, loss-of-signal activity can be used to understand changes in the binding as they relate to the gene CHRM4. Furthermore, this assay endpoint can be referred to as a primary readout, because the performed assay has only produced 1 assay endpoint. To generalize the intended target to other relatable targets, this assay endpoint is annotated to the gpcr intended target family, where the subfamily is rhodopsin-like receptor.
Binding assays used specific radioligands (tritiated, iodinated) with non-radioactive competitive displacement ligands in agonist or antagonist protocols (as indicated) and various reference compounds and inhibitors to titrate specific binding to receptors and transporters. Most enzyme assays (CYPs, kinases, phosphatases, proteases, HDACs) used recombinant protein and specific substrates (fluorescence mostly, some colorimetric and radioactive) and inhibitors, followed by a biochemical separation of substrate and product. All assays for the biochemical HTS were initially run in duplicate at a single concentration (10 uM for CYP450 assays and 25 uM for all others). […] Each assay was run with positive and negative controls, and concurrent controls on every plate. The follow-up (secondary) screen tested active chemical-pairs in concentration series, as well as a few additional assays not tested in the primary screen, some selected negative inactives, and several cases re-run in the concentration series for confirmatory purposes.
On to `CCc1nc(N)nc(N)c1-c1ccc(Cl)cc1`, for which the result was inactive. Consider `CCN(CC)CCOc1ccc(C(=C(Cl)c2ccccc2)c2ccccc2)cc1`, for which the AC50 was 4.2 µM (active). On the same count and under the same terms, the value for `CN(C)C(=O)NC1(c2ccccc2)CCN(CC[C@@]2(c3ccc(F)c(F)c3)CN(C(=O)c3ccccc3)CCO2)CC1` was 16.9 µM (active).

As for `O=NO`, the result was inactive. `CO[C@@H]1COCC[C@@H]1N[C@@H]1CC[C@@](C(=O)N2CCc3ncc(C(F)(F)F)cc3C2)(C(C)C)C1`: the AC50 is 25 µM (active).

In the case of `CCCCCCCCCCCCCCOS(=O)(=O)O`, the AC50 was 31.9 µM (active). The same measure, in the same setting: under `CN(C)C(=O)NC1(c2ccccc2)CCN(CCC[C@]2(c3ccc(Cl)c(Cl)c3)CCCN(C(=O)c3ccccc3)C2)CC1` stands 3.46 µM (active).

For `NC(=Nc1ccccc1)Nc1ccccc1`, the AC50 is 14.9 µM (active). Take `Cc1cc(SC2=C(O)C[C@@](CCc3ccc(N)cc3)(C(C)C)OC2=O)c(C(C)(C)C)cc1CO`: the compound was classed as inactive. Regarding `Cn1cnc2c1c(=O)[nH]c(=O)n2C`, the call was inactive.

For the origin of these results see PubChem BioAssay (EPA / NIEHS).
